Calls of active or inactive are those of the source.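 The calls were made as follows, unless noted: active = inhibition of the reporter signal at or above 50%; inactive = inhibition below 50%.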
Tests used:
[1] = inhibitors of TNFa-induced NFkB p65 translocation, primary screen, imaging, HUVEC, MLSMR starter and 10KST1 sets (AID 438;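 active = inhibition above 20% together with a positive visual image hit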;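 also: compound added about 3h40 before a 20 min TNFalpha stimulation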;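 as to inhibition: signal is the nuclear over cytoplasmic p65 intensity ratio per well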); conditions: HUVEC TNFa-induced p65 nuclear translocation; cell count: measured here: nuclei count (cytotoxicity indicator), at 2.08 µM; inhibition: at 2 µM, stronger effect = higher value, 0% TNFa-plus-vehicle, 100% no-TNFa wells
[2] = inhibitors of mutant huntingtin aggregation, primary screen, imaging, exon1htt(103Q)mCFP cells, high-content imaging (AID 483;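 active = visual image review flags a hit and inhibition of aggregation exceeds 20%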;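 also: compound exposure lasted 3 days before fixation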;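 as to nuclei count: percent of the per-plate median nuclei count of sample wells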); conditions: exon1htt(103Q)mCFP cell line, aggregate imaging, at 2 µM; inhibition of aggregation: stronger effect = higher value; nuclei count: measured here: cell count, toxicity
[3] = inhibitors of E-selectin induction by TNFa, primary screen, imaging, HUVEC, immunofluorescence, MLSMR starter and 10KST1 sets (AID 487;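 active = visually confirmed hit in the image check and inhibition above 20%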;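 as to inhibition: signal is fraction of cell area covered by stained E-selectin grains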;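 as to nuclei count: 100% = median nuclei count of all wells on the same plate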); conditions: HUVEC TNFalpha-induced E-selectin immunofluorescence imaging, at 2 µM; inhibition: stronger effect = higher value; nuclei count: measured here: cell number, toxicity
[4] = target: Voltage-gated potassium channel subunit beta-2 (Rattus norvegicus) (UniProt P62483); assay: KvBeta enzyme negative modulators, primary screen, biochemical, NADPH fluorescence (AID 622;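 active = fluorescence slope higher than the sample average by over 3 SD, cut at about -0.22 in these data, passing the limit was not always enough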;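 also: slope of raw intensity against log time taken from 70 to 1610 s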); conditions: recombinant KvBeta, 4-cyanobenzaldehyde reduction, at 10 µM, stronger effect = higher value
Voltage-gated potassium channel subunit beta-2 (Rattus norvegicus), sequence (P62483 whole entry, looked up): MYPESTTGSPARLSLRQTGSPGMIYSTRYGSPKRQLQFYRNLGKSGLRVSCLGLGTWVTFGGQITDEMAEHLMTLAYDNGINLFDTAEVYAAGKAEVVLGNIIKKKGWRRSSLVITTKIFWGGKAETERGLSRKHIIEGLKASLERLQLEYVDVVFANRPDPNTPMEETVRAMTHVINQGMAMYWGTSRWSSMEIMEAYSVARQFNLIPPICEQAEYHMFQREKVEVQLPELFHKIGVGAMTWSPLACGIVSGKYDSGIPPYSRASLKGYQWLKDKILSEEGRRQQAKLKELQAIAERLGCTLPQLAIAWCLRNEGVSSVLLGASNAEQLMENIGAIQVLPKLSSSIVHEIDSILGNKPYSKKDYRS

[5] = target: Voltage-gated potassium channel subunit beta-2 (Rattus norvegicus) (UniProt P62483); assay: KvBeta positive modulators, primary screen, biochemical, NADPH fluorescence (AID 623;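 active = NADPH fluorescence slope more negative than the mean of all samples by about 3 SD, 99.7% confidence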;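 also: fluorescence intensity change per second fitted from 20 to 320 s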); conditions: Recombinant KvBeta, NADPH fluorescence decrease slope, 10 min; at 10 µM; stronger effect = lower value
[6] = target: Alpha-2C adrenergic receptor (Homo sapiens) (UniProt P18825); assay: modulators of alpha2C/GIRK thallium flux, primary screen, cell-based, HEK293 alpha2C/GIRK1/2 (AID 624;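 active = fluorescence slope after compound addition differing from the mean of all screened samples at 99.7% confidence, in either direction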;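 also: slope of fluorescence ratio to pre-addition baseline per second over 15 to 24 s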); conditions: thallium flux BTC fluorescence, at 10 µM, actives lie on both sides
Alpha-2C adrenergic receptor (Homo sapiens), sequence (P18825 whole entry, looked up): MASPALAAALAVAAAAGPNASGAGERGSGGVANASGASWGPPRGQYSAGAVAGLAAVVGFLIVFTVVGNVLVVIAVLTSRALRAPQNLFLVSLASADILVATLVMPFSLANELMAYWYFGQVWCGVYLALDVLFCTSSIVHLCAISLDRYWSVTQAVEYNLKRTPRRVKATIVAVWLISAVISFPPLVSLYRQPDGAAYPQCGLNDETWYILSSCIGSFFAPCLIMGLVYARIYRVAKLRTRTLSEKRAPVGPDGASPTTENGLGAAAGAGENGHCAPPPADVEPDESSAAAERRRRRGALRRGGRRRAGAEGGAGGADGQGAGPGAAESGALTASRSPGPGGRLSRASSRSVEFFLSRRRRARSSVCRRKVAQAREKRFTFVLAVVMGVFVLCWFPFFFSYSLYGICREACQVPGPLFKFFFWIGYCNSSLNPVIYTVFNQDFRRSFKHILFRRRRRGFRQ

[7] = inhibitors of Sendai virus-induced IRF3 signaling, primary screen, TLR/RLR signaling modifier project, cell-based, Sendai virus stimulus, luciferase, 10K MLSCN set (AID 602276;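 active = inhibition at or above 50% at 10 µM; inactive = inhibition below 50%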;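 also: firefly luciferase from ISG56 promoter only with Renilla not read in this screen; 0% = Sendai virus plus DMSO and 100% = medium plus DMSO without virus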); conditions: HEK293 RL24 IRF3 luciferase reporter, at 10 µM, stronger effect = higher value
[8] = inhibitors of poly I:C-induced TLR3 signaling, primary screen, cell-based, poly I:C stimulus, luciferase, 10K MLSCN set (AID 602277); conditions: HEK293-TLR3 RL24 IRF3 luciferase reporter, at 10 µM, stronger effect = higher value

| Compound | cell count [1] | inhibition [1] | inhibition of aggregation [2] | nuclei count [2] [%] | inhibition [3] | nuclei count [3] [%] | fluorescence slope [4] | NADPH fluorescence slope [5] | slope [6] | inhibition [7] | inhibition [8] |
| --- | --- | --- | --- | --- | --- | --- | --- | --- | --- | --- | --- |
| CCOC(=O)N1CCC(NC(=O)c2cc3c(=O)n(C)c4ccccc4c3n2C)CC1 | 701 | -2.8% (inactive) | 4.2% (inactive) | 140 | -50.1% (inactive) | 112 | -0.416 (inactive) | -6.5e-05 (inactive) | 0.00503 (inactive) | 4.95% (inactive) | 28.7% (inactive) |
| CC(=O)Nc1ccc(S(=O)(=O)CCC#N)cc1 | 424 | 7.2% (inactive) | 2.2% (inactive) | 90.4 | -113% (inactive) | 107 | -0.482 (inactive) | -3.9e-05 (inactive) | 0.00638 (inactive) | 11.9% (inactive) | 20% (inactive) |
| CCOC(=O)Cn1nc(-c2ccc(Cl)cc2)cc1N | 285 | 15.6% (inactive) | -12% (inactive) | 99.9 | -2.9% (inactive) | 111 | -0.501 (inactive) | -8.2e-05 (inactive) | 0.00497 (inactive) | -5.22% (inactive) | -25.8% (inactive) |
| COc1cccc(NC(=O)N2CCN(C(=O)C(Cc3ccc(OC)c(OC)c3)NC(C)=O)CC2)c1 (centres undefined) | 364 | -0.5% (inactive) | -4% (inactive) | 107 | -47.6% (inactive) | 99.9 | -0.355 (inactive) | -3.6e-05 (inactive) | 0.00701 (inactive) | 12.1% (inactive) | 22.8% (inactive) |
| CC(C)(C)c1cc(CCC(=O)N2CCNCC2)c(C(C)(C)C)cc1O | 557 | -31.3% (inactive) | 18.7% (inactive) | 102 | -57% (inactive) | 101 | -0.411 (inactive) | -9e-05 (inactive) | 0.00515 (inactive) | 13.9% (inactive) | 27.5% (inactive) |
| COc1cccc(NC(=O)COC(=O)c2cccnc2)c1 | 354 | -1.6% (inactive) | -3.6% (inactive) | 105 | -15.5% (inactive) | 108 | -0.503 (inactive) | -6.6e-05 (inactive) | 0.0053 (inactive) | 20.2% (inactive) | 19.2% (inactive) |
| O=C(CN1CCC(c2nc3ccccc3s2)CC1)NCc1cccs1 | 699 | -1% (inactive) | 12.8% (inactive) | 87.9 | -4.6% (inactive) | 103 | -0.604 (inactive) | -3.9e-05 (inactive) | 0.00309 (inactive) | -1.46% (inactive) | -58.5% (inactive) |
| CC(NC(=O)Cc1cccs1)c1ccc2c(c1)OCO2 (centres undefined) | 333 | 5.1% (inactive) | -3.8% (inactive) | 104 | -9.2% (inactive) | 109 | -0.609 (inactive) | -2.4e-05 (inactive) | 0.00364 (inactive) | 14.9% (inactive) | 4.01% (inactive) |
| O=C(Cn1c(-c2cncs2)nc2ccccc21)NC1CCCC1 | 700 | -12.4% (inactive) | 0% (inactive) | 114 | -9.6% (inactive) | 109 | -0.31 (inactive) | -4.5e-05 (inactive) | 0.00471 (inactive) | 0.467% (inactive) | 16.2% (inactive) |
| CN(C)c1ccc(/C(=N\O)c2ccccc2)cc1 | 429 | 1.2% (inactive) | -6.9% (inactive) | 93.6 | 25.3% (inactive) | 103 | -0.465 (inactive) | 1.6e-05 (inactive) | 0.00326 (inactive) | -24.9% (inactive) | -21.7% (inactive) |
| Cc1cc(C)cc(N(CC(=O)NC2CCC(C)CC2)S(=O)(=O)c2c(C)noc2C)c1 (centres undefined) | 753 | -6.3% (inactive) | 12.1% (inactive) | 114 | -27.2% (inactive) | 115 | -0.622 (inactive) | -3e-05 (inactive) | 0.00687 (inactive) | 7.51% (inactive) | 32.5% (inactive) |
| CC1CN(C(=O)CSc2nnc(-c3ccncc3)n2-c2ccccc2)CC(C)O1 (centres undefined) | 447 | 2.9% (inactive) | 4% (inactive) | 101 | 71.2% (active) | 124 | -0.605 (inactive) | 5.9e-06 (inactive) | 0.00638 (inactive) | 20.7% (inactive) | 24.3% (inactive) |
| CC(=O)c1sc(NC(=O)C2COc3ccccc3O2)nc1C (centres undefined) | 604 | -0.3% (inactive) | 24.9% (inactive) | 87.8 | 19.7% (inactive) | 104 | -0.586 (inactive) | -2.4e-05 (inactive) | 0.00774 (inactive) | 15.8% (inactive) | -48.7% (inactive) |
| c1ccc(Cc2nn3c(Cn4cnc5ccccc54)nnc3s2)cc1 | 415 | 1.4% (inactive) | 9.2% (inactive) | 80.7 | -19.6% (inactive) | 91.6 | -0.512 (inactive) | -5.6e-05 (inactive) | 0.00479 (inactive) | 15.8% (inactive) | -2.79% (inactive) |

— PubChem BioAssay
